The values below come from paper PMC7862700, “An all-to-all approach to the identification of sequence-specific readers for epigenetic DNA modifications on cytosine”.

Experiment in all cases: DAPPL (digital affinity profiling via proximity ligation, sequencing); 10 mM Tris-HCl pH 7.5, 50 mM NaCl, 1 mM DTT, 4% glycerol, room temperature, 30 min; GST-TFs on glutathione beads, 16-mer random dsDNA library, 0.1% formaldehyde crosslink after washing; high values mean tight binding
For one assay, the target named is T1, FEV (Homo sapiens, UniProt Q99581 1-238).
T1 sequence: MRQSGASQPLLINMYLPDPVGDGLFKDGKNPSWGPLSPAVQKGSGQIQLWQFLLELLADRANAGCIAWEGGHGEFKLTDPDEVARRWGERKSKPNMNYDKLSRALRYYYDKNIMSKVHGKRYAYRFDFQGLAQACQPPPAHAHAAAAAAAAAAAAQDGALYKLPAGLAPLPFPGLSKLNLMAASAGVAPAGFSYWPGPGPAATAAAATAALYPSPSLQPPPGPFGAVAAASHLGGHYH
The note with it: protein: recombinant; tags: N-terminal GST; dsDNA, one strand shown. An outline of the steps: (§1)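 Binding signal is defined as a hexamer's read frequency for one factor over its frequency for the tag-only sample. To obtain reads, GST-fused human transcription factors were expressed in yeast, captured on glutathione beads, barcoded with DNA and pooled with that sample. Pools met 200 nmole of a 16-mer random double-stranded DNA library in Tris/NaCl/DTT/glycerol buffer for 30 min at room temperature before washing, 0.1% formaldehyde crosslinking, proximity ligation (BsaI/T4 ligase, 1 h, 37 °C), PCR and Illumina NextSeq500 sequencing.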

In the next assay the target is ETV5 (Homo sapiens, UniProt P41161 1-510). The note with it: protein: recombinant; tags: N-terminal GST; dsDNA, one strand shown. The method, boiled down:
as §1

The target in a further assay is HSF1 (Homo sapiens, UniProt Q00613 1-529). The note with it: protein: recombinant; tags: N-terminal GST; chain copies: 3; dsDNA, one strand shown. An outline of the steps: as §1
Chain of HSF1 (Q00613 whole entry): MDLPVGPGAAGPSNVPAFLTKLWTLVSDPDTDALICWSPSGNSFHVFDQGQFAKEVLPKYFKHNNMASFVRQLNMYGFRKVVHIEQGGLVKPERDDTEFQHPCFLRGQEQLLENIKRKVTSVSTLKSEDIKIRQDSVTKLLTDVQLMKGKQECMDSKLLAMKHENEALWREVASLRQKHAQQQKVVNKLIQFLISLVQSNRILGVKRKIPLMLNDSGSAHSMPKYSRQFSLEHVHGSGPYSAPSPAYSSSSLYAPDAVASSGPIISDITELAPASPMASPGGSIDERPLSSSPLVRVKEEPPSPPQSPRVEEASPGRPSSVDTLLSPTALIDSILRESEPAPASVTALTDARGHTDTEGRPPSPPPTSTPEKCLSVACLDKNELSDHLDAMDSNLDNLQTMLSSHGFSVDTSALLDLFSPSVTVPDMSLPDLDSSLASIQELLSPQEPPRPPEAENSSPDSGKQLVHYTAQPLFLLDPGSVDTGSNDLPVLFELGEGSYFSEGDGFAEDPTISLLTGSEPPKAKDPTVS
A further assay has as its target T2, SPIC (Homo sapiens, UniProt Q8N5J4 1-248).
T2 sequence: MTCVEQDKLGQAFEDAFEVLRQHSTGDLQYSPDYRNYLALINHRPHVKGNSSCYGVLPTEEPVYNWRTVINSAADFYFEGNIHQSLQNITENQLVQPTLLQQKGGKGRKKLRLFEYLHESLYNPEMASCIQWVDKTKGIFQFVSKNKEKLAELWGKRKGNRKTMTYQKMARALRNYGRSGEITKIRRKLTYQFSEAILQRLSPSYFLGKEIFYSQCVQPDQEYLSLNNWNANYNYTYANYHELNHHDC
The settings on record: protein: recombinant; tags: N-terminal GST; dsDNA, one strand shown. An outline of the steps: as §1

For the next assay, the target named is ELF4 (Homo sapiens, UniProt Q99607 1-663). The note with it: protein: recombinant; tags: N-terminal GST; dsDNA, one strand shown. An outline of the steps:
as §1

In another assay the target is T3, ELK4 (Homo sapiens, UniProt P28324-2 1-405).
T3 sequence: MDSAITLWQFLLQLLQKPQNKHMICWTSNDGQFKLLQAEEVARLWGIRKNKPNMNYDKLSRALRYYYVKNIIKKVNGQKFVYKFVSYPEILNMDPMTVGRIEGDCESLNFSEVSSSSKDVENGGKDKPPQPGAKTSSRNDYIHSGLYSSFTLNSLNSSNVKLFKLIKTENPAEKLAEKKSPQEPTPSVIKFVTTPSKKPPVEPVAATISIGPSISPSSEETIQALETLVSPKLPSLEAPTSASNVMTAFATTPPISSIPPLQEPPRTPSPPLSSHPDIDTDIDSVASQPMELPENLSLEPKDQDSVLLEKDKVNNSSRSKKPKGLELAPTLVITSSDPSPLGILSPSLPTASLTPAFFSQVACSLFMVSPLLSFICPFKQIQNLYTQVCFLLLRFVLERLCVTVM
The note with it: protein: recombinant; tags: N-terminal GST; dsDNA, one strand shown. The method, boiled down:
as §1

The target of another assay is T4, ETV2 (Homo sapiens, UniProt O00321 1-342).
T4 sequence: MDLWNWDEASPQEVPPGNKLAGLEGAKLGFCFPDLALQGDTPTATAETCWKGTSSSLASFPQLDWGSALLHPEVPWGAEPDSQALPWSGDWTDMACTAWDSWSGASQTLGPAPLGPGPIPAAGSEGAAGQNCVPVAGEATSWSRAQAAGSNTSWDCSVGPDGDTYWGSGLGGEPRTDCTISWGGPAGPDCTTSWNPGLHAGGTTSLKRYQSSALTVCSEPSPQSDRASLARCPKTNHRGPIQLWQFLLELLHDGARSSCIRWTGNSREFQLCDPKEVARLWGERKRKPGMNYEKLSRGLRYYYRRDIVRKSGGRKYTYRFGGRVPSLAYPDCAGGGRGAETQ
The note with it: protein: recombinant; tags: N-terminal GST; dsDNA, one strand shown. The method, boiled down: as §1

The target in the next assay is T5, ELF3 (Homo sapiens, UniProt P78545 1-371).
T5 sequence: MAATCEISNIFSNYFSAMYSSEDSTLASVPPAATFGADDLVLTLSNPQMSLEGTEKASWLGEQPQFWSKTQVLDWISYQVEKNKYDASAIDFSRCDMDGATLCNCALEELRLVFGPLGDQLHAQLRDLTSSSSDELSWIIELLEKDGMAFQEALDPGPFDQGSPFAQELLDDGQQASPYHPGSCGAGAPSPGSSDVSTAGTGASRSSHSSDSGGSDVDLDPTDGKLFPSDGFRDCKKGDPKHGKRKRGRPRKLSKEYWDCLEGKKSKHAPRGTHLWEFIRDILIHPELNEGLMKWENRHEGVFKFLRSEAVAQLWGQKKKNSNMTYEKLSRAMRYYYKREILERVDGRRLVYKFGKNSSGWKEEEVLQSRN
The settings on record: protein: recombinant; tags: N-terminal GST; dsDNA, one strand shown. An outline of the steps: as §1

In a further assay the target is CRX (Homo sapiens, UniProt O43186 1-299). The settings on record: protein: recombinant; tags: N-terminal GST; dsDNA, one strand shown. An outline of the steps: as §1
Chain of CRX (O43186 whole entry): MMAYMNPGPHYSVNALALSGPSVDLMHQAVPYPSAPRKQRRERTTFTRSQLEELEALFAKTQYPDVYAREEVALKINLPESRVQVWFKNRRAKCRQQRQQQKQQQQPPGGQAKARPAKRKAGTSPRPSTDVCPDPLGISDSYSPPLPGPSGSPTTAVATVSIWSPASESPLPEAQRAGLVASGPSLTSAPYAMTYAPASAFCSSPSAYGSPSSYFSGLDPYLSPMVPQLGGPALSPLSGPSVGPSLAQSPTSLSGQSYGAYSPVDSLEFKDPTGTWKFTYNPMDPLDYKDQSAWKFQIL
The target in the next assay is ETV1 (Homo sapiens, UniProt P50549 1-477). The note with it: protein: recombinant; tags: N-terminal GST; dsDNA, one strand shown. An outline of the steps: as §1
Chain of ETV1 (P50549 whole entry): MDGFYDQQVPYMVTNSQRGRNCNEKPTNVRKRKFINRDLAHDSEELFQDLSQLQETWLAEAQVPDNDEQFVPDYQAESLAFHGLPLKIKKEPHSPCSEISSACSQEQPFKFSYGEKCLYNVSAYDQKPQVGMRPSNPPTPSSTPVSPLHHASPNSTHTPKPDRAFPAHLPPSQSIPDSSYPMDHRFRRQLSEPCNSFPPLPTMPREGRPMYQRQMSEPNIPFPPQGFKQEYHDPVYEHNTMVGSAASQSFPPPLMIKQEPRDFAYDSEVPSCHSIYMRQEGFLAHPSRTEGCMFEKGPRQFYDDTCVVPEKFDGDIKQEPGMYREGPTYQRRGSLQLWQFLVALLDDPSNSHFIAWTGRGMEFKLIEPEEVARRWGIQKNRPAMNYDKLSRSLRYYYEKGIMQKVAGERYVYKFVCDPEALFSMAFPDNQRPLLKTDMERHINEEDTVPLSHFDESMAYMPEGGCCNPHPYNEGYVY
The target in the next assay is T6, ERF (Homo sapiens, UniProt P50548 1-548).
T6 sequence: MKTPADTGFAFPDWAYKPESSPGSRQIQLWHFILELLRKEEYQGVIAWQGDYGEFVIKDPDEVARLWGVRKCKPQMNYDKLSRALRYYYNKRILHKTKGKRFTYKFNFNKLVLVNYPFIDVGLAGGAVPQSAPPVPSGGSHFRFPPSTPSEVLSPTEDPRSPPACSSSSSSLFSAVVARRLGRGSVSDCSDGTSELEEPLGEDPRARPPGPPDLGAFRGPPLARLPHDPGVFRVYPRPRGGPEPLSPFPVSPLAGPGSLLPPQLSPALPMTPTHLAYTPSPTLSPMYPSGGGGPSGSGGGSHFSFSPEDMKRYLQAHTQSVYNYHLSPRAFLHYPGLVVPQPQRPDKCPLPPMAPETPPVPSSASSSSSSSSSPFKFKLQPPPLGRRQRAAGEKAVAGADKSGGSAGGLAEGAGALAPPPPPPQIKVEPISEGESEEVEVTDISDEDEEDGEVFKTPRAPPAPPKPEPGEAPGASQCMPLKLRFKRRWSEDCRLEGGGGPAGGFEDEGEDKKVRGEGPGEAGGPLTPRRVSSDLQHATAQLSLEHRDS
The settings on record: protein: recombinant; tags: N-terminal GST; dsDNA, one strand shown. An outline of the steps:
as §1

The next assay has as its target T7, ETV3L (Homo sapiens, UniProt Q6ZN32 1-361).
T7 sequence: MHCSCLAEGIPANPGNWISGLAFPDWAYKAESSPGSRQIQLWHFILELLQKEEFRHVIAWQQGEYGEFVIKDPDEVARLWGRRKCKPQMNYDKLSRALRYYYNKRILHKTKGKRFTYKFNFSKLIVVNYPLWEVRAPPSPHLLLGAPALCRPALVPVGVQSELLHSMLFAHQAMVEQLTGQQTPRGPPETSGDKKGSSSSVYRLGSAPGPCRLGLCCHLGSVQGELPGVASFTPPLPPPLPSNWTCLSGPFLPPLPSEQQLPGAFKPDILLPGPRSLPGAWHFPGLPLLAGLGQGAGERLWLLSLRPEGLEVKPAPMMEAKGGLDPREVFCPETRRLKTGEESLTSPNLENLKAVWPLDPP
The settings on record: protein: recombinant; tags: N-terminal GST; dsDNA, one strand shown. An outline of the steps: as §1

The next assay has as its target T8, ETS2 (Homo sapiens, UniProt P15036 1-469).
T8 sequence: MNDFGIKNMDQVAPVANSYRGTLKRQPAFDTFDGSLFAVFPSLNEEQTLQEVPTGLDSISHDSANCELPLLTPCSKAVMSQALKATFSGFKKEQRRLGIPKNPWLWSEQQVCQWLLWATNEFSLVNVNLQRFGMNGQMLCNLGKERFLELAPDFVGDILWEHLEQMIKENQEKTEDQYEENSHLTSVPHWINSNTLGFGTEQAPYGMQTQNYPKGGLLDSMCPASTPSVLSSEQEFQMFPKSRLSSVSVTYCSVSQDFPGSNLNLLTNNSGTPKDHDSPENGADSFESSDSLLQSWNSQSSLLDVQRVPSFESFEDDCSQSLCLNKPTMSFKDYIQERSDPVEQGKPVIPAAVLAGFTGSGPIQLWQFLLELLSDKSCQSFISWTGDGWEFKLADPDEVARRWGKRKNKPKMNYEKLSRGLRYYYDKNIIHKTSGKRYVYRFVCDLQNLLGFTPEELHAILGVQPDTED
The note with it: protein: recombinant; tags: N-terminal GST; dsDNA, one strand shown. The method, boiled down:
as §1

The target of a further assay is T9, SPDEF (Homo sapiens, UniProt O95238 1-335).
T9 sequence: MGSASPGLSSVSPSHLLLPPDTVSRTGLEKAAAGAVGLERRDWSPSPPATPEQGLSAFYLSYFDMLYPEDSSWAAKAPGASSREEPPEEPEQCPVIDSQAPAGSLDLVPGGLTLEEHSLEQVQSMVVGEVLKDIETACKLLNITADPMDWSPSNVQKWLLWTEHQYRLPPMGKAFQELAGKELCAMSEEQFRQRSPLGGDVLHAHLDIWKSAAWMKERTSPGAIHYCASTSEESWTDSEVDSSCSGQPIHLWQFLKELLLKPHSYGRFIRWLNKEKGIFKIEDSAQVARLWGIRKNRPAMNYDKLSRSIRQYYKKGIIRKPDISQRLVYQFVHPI
The settings on record: protein: recombinant; tags: N-terminal GST; dsDNA, one strand shown. The method, boiled down: as §1

The target of the next assay is T10, ETV7 (Homo sapiens, UniProt Q9Y603 1-341).
T10 sequence: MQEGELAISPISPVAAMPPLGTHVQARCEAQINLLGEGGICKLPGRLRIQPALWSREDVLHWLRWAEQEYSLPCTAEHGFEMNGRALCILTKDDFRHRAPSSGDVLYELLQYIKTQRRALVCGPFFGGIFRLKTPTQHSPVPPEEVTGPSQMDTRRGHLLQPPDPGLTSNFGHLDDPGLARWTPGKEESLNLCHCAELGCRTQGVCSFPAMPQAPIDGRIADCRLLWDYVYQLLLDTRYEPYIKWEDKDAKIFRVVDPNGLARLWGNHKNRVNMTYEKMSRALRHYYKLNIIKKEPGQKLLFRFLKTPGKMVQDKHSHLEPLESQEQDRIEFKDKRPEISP
The note with it: protein: recombinant; tags: N-terminal GST; dsDNA, one strand shown. The method, boiled down:
as §1

The next assay has as its target T11, ELF5 (Homo sapiens, UniProt Q9UKW6-2 1-255).
T11 sequence: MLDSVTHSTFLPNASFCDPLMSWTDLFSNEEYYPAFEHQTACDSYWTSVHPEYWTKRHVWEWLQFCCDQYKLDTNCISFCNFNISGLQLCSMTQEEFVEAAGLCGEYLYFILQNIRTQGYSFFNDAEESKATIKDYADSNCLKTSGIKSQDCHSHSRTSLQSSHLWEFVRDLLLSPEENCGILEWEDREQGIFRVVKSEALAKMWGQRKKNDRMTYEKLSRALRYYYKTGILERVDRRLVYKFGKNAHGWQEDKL
The note with it: protein: recombinant; tags: N-terminal GST; dsDNA, one strand shown. The method, boiled down: as §1

The next assay addresses T12, ETV3 (Homo sapiens, UniProt P41162-2 1-143).
T12 sequence: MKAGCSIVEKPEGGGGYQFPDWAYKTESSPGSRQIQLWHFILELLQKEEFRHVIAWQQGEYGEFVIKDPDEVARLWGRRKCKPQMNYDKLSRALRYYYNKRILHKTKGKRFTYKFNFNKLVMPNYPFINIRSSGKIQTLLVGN
The note with it: protein: recombinant; tags: N-terminal GST; dsDNA, one strand shown. The method, boiled down:
as §1

The target in a further assay is ETV6 (Homo sapiens, UniProt P41212 1-452). The settings on record: protein: recombinant; tags: N-terminal GST; dsDNA, one strand shown. The method, boiled down:
as §1

Chain of ETV5 (P41161 whole entry): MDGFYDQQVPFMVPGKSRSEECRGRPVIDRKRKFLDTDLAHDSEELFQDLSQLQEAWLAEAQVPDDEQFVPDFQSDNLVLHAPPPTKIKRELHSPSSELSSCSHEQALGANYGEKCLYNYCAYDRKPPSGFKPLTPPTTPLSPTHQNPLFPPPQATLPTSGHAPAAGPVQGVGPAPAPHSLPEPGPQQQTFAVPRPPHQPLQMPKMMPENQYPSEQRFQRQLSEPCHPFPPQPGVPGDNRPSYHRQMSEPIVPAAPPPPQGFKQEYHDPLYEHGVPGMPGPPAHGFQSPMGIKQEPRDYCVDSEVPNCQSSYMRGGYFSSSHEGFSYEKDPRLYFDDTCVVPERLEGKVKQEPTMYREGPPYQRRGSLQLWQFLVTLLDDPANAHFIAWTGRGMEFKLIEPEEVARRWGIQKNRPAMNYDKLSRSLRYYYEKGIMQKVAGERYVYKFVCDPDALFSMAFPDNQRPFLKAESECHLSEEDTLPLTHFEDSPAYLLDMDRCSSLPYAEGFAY
Chain of ETV6 (P41212 whole entry): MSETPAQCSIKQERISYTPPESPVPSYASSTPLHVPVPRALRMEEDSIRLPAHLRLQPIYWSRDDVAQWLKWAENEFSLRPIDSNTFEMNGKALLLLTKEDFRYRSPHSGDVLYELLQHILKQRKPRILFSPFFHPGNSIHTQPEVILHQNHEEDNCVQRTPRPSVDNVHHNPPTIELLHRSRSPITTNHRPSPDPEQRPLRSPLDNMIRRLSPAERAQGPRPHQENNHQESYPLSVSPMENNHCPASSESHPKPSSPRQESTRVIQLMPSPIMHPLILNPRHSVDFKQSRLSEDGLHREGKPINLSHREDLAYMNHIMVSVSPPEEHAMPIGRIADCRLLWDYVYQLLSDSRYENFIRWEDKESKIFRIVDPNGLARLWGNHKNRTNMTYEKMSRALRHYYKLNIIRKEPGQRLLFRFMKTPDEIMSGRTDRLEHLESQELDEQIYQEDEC
Chain of ELF4 (Q99607 whole entry): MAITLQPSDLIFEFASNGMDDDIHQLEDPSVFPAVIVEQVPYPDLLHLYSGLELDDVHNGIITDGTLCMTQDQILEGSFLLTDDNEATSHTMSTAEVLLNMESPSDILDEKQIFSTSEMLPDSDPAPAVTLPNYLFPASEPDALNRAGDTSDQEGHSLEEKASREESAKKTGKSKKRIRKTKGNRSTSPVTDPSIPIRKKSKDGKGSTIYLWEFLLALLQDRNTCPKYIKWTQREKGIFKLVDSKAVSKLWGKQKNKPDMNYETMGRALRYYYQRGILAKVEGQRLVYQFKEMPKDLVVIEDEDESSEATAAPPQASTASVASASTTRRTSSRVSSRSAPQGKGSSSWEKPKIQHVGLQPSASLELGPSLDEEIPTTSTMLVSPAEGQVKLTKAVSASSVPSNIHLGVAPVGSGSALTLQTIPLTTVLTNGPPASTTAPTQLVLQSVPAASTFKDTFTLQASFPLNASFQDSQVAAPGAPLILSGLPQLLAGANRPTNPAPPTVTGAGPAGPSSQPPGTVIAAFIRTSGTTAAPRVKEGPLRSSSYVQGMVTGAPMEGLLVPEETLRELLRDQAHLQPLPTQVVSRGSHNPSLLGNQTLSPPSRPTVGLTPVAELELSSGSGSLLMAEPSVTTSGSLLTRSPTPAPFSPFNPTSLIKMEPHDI

Regarding GCTTTG, the binding signal was 1.08 fold enrichment (6-mer frequency, TF over GST control) with FEV; 1.11 fold enrichment (6-mer frequency, TF over GST control) with ETV5; 1.23 fold enrichment (6-mer frequency, TF over GST control) in the assay with HSF1; 1.22 fold enrichment (6-mer frequency, TF over GST control) with SPIC; 1.17 fold enrichment (6-mer frequency, TF over GST control) with ELF4; 1.22 fold enrichment (6-mer frequency, TF over GST control) in the assay with ELK4. Further, the binding signal was 1.22 fold enrichment (6-mer frequency, TF over GST control) with ETV2; 1.16 fold enrichment (6-mer frequency, TF over GST control) with ELF3; 1.49 fold enrichment (6-mer frequency, TF over GST control) in the assay with CRX; 1.16 fold enrichment (6-mer frequency, TF over GST control) with ETV1; 1.09 fold enrichment (6-mer frequency, TF over GST control) with ERF; 1.19 fold enrichment (6-mer frequency, TF over GST control) with ETV3L. Moreover, the binding signal was 1.16 fold enrichment (6-mer frequency, TF over GST control) with ETS2; 1.12 fold enrichment (6-mer frequency, TF over GST control) in the assay with SPDEF; 1.44 fold enrichment (6-mer frequency, TF over GST control) in the assay with ETV7; 1.13 fold enrichment (6-mer frequency, TF over GST control) with ELF5; 1.15 fold enrichment (6-mer frequency, TF over GST control) in the assay with ETV3; 1.24 fold enrichment (6-mer frequency, TF over GST control) in the assay with ETV6.
